In the supplement of paper PMC8728848:
The full list was thinned out, with the strongest signals kept by preference.

Legend:
Experiment in all cases: glycan array binding signal (z-score within array); higher = stronger binding
Details in all cases: glycan notation: IUPAC condensed, linker removed
Kdn(a2-3)Gal(b1-4)GlcNAc = molecular target: Kdn(a2-3)Gal(b1-4)GlcNAc
Outline: (§1)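 Glycan array data were curated from 3228 arrays in the Consortium for Functional Glycomics database and kept only where the protein sequence was available. Glycan names were converted to IUPAC-condensed notation, and columns mapping to the same glycan were averaged. The binding signal is a within-array Z-score, averaged across arrays of the same protein sequence at different concentrations or buffers and across linkers. Negative Z-scores can be read as non-binding.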

[1] = molecular target: Kdn(a2-3)Gal(b1-4)[Fuc(a1-3)]GlcNAc
Outline: as §1

[2] = molecular target: Man(a1-2)Man(a1-2)Man(a1-3)Man
Outline: as §1

[3] = molecular target: Man(a1-3)[Man(a1-6)]Man(b1-4)GlcNAc(b1-4)[Fuc(a1-6)]GlcNAc
Outline: as §1

Neu5Ac(a2-3)Gal = molecular target: Neu5Ac(a2-3)Gal
Outline: as §1

[4] = molecular target: Neu5Ac(a2-3)Gal(b1-4)GlcNAc(b1-2)[Neu5Ac(a2-3)Gal(b1-4)GlcNAc(b1-6)]Man(a1-6)[Neu5Ac(a2-3)Gal(b1-4)GlcNAc(b1-2)Man(a1-3)]Man(b1-4)GlcNAc(b1-4)GlcNAc
Outline: as §1

[5] = molecular target: Neu5Ac(a2-3)Gal(b1-4)GlcNAc(b1-3)Gal(b1-4)GlcNAc
Outline: as §1

[6] = molecular target: Neu5Ac(a2-3)Gal(b1-4)GlcNAc(b1-3)Gal(b1-4)GlcNAc(b1-2)Man(a1-3)[Neu5Ac(a2-3)Gal(b1-4)GlcNAc(b1-3)Gal(b1-4)GlcNAc(b1-2)Man(a1-6)]Man(b1-4)GlcNAc(b1-4)GlcNAc
Outline: as §1

[7] = molecular target: Neu5Ac(a2-3)Gal(b1-4)[Fuc(a1-3)]GlcNAc(b1-2)Man
Outline: as §1

Neu5Ac(a2-3)GalNAc = molecular target: Neu5Ac(a2-3)GalNAc
Outline: as §1

[8] = molecular target: Neu5Ac(a2-6)Gal(b1-4)GlcNAc
Outline: as §1

[9] = molecular target: Neu5Ac(a2-6)Gal(b1-4)GlcNAc(b1-2)Man(a1-6)Man(b1-4)GlcNAc(b1-4)GlcNAc
Outline: as §1

[10] = molecular target: Neu5Ac(a2-6)Gal(b1-4)GlcNAc(b1-2)Man(a1-6)[Man(a1-3)]Man(b1-4)GlcNAc(b1-4)GlcNAc
Outline: as §1

[11] = molecular target: Neu5Ac(a2-6)Gal(b1-4)GlcNAc(b1-3)Gal(b1-4)[Fuc(a1-3)]GlcNAc(b1-3)Gal(b1-4)[Fuc(a1-3)]GlcNAc
Outline: as §1

[12] = molecular target: Neu5Ac(a2-8)Neu5Ac(a2-8)Neu5Ac
Outline: as §1

[13] = molecular target: Neu5Ac9Ac(a2-3)Gal(b1-3)GlcNAc
Outline: as §1

[14] = molecular target: Neu5Ac9Ac(a2-6)Gal(b1-4)GlcNAc
Outline: as §1

Neu5Gc(a2-3)Gal(b1-4)Glc = molecular target: Neu5Gc(a2-3)Gal(b1-4)Glc
Outline: as §1

B1: FliD (Clostridium difficile) (protein)
chain: MSSISPVRVTGLSGNFDMEGIIEASMIRDKEKVNKAKQDQQIVKWKQEIYRDIIKESKNLYDKYLNGDSPNSITNKKAYSATRITSSDESIIVAKGSAGAEKINYQFAVSQMAEPAKVTIKLNSSDPIVQQFPPNASGASSLNIGGVNIPISEQDTTSTIVSKINSLCADNDIRASYSEMTGELIISRKQTGSSSDIDLKVIGNDSLAGQIASDNGITFTTDASGTKSAVVYGKNLEADVTDDQGRVTHISKEQNSFKIDNIDYNVNSKGSAKLVSVTDTEEATKNMKAFVDDYNALMDKVYGLVTTKKSKDYPPLTDEQKDDMTTEEIEKWEKKAKEGILRNDDELRAFVEDIQSMFFGDADTIIALRKLGISEHENYNKKGQISFNADTFSKALIDDSDKVYKALAGYSSNYDDKGMFEKLKKIVFEYSGSSASKLTKKAGMENSSSASQNVYSKQIAEQERNISRLVEKMNDKEKRLYAKYSALESLLNKYSSQMNYFSQAQGN
**Q.** How did the “glycan array binding signal (z-score)” value (Kdn(a2-3)Gal(b1-4)GlcNAc) turn out when B1 was run?
**A.** Its value is -0.204.

**Q.** What about the “glycan array binding signal (z-score)” value [1] of the same binder?
**A.** The value was 0.919.

**Q.** What about the “glycan array binding signal (z-score)” value [2] of the same binder?
**A.** Its value is -0.247.

**Q.** What about the “glycan array binding signal (z-score)” value [3] of the same binder?
**A.** The value was -0.274.

**Q.** What about the “glycan array binding signal (z-score)” value (Neu5Ac(a2-3)Gal) of the same binder?
**A.** The value was -0.168.

**Q.** What about the “glycan array binding signal (z-score)” value [4] of the same binder?
**A.** The value was -0.056.

**Q.** And the “glycan array binding signal (z-score)” value [5]?
**A.** The value was -0.084.

**Q.** And the “glycan array binding signal (z-score)” value [6]?
**A.** Its value is -0.025.

**Q.** And the “glycan array binding signal (z-score)” value [7]?
**A.** The value was -0.222.

**Q.** What about the “glycan array binding signal (z-score)” value (Neu5Ac(a2-3)GalNAc) of the same binder?
**A.** The value was 1.09.

**Q.** And the “glycan array binding signal (z-score)” value [8]?
**A.** Its value is -0.197.

**Q.** And the “glycan array binding signal (z-score)” value [9]?
**A.** Its value is -0.179.

**Q.** And the “glycan array binding signal (z-score)” value [10]?
**A.** Its value is -0.197.

**Q.** And the “glycan array binding signal (z-score)” value [11]?
**A.** Its value is -0.193.

**Q.** What about the “glycan array binding signal (z-score)” value [12] of the same binder?
**A.** The value was -0.239.

**Q.** What about the “glycan array binding signal (z-score)” value [13] of the same binder?
**A.** The value was 0.957.

**Q.** And the “glycan array binding signal (z-score)” value [14]?
**A.** Its value is -0.19.

**Q.** What about the “glycan array binding signal (z-score)” value (Neu5Gc(a2-3)Gal(b1-4)Glc) of the same binder?
**A.** The value was -0.194.
